This is an account of results in the antibiotic and cytotoxicity screens of Wong et al. (2023).

Among all 39,000 compounds or so, about 3,300 (8.5%) were called active. Many of the other results were omitted from the sample, so actives are more common in it than they were.

This test concerns HepG2. In words: cytotoxicity call (relative viability < 0.9). Conditions: 10 µM.
Take `C[C@@H]1CN([C@H](C)CO)C(=O)Cc2cc(NS(=O)(=O)c3ccccc3)ccc2O[C@@H]1CN(C)S(=O)(=O)c1cccs1`: the cytotoxicity call was “inactive”. As for `CC(C)NC(=O)Nc1cccc2c1O[C@H](CN(C)S(=O)(=O)c1ccc(Cl)cc1)[C@H](C)CN([C@@H](C)CO)C2=O`, the cytotoxicity call is “inactive”. Next, `CN(C)CCCNC(=O)C[C@@H]1CC[C@H]2[C@@H](COc3ccc(NS(C)(=O)=O)cc3C(=O)N2C)O1`: “inactive”; `CCNC(=O)c1cccc(NS(C)(=O)=O)c1`: “inactive”. Next, `C[C@@H]1CCCCO[C@@H](CN(C)Cc2ccccc2)[C@@H](C)CN([C@@H](C)CO)C(=O)c2cc(NC(=O)NC3CCCCC3)ccc2O1`: “active”; `COc1ccc(NC(=O)N(C)C[C@@H]2OCCCC[C@@H](C)Oc3ccc(NS(=O)(=O)c4ccc(C)cc4)cc3C(=O)N([C@@H](C)CO)C[C@@H]2C)cc1`: “inactive”. Next, `COc1ccc(CN(C)C[C@H]2OCCCC[C@@H](C)Oc3ccc(NC(=O)Nc4ccc(OC)cc4)cc3C(=O)N([C@@H](C)CO)C[C@H]2C)cc1`: “active”.

On to `C[C@H]1CN([C@@H](C)CO)C(=O)CCCn2cc(nn2)CO[C@@H]1CN(C)C(=O)Nc1cccc2ccccc12`, for which the cytotoxicity call was “inactive”. As to `COc1ccc(C(=O)Nc2cccc(CN3C(=O)[C@@]4(O[C@@H](CC(=O)N5CCC[C@H]5CO)[C@H]([Si](C)(C)c5ccc(OC)cc5)[C@H]4C)c4ccccc43)c2)cc1`, the cytotoxicity call is “inactive”.

Take `C[C@H](CO)N1C[C@H](C)[C@@H](CN(C)Cc2ccc(Cl)c(Cl)c2)Oc2c(NS(=O)(=O)c3ccccc3)cccc2C1=O`: the cytotoxicity call is “active”. Turning to `Cc1ccc(S(=O)(=O)N(C)C[C@@H]2Oc3ncc(C#CCC(C)C)cc3C(=O)N([C@H](C)CO)C[C@H]2C)cc1`, the cytotoxicity call is “inactive”. As for `C[C@@H]1CN([C@H](C)CO)C(=O)Cc2cc(NC(=O)Nc3cccc4ccccc34)ccc2O[C@H]1CN(C)S(=O)(=O)c1ccc(Cl)cc1`, the cytotoxicity call is “inactive”. `CC(C)C[C@@H](NC(=O)[C@@H](C)N)C(=O)O`: the cytotoxicity call was “inactive”. Consider `COc1ccc(S(=O)(=O)Nc2ccc3c(c2)C(=O)N([C@@H](C)CO)C[C@@H](C)[C@@H](CN(C)C(=O)Nc2ccc4c(c2)OCO4)OCCCC[C@@H](C)O3)cc1`, for which the cytotoxicity call was “active”. Take `Cc1noc(C)c1S(=O)(=O)Nc1ccc2c(c1)C(=O)N([C@H](C)CO)C[C@@H](C)[C@@H](CN(C)Cc1ccc(C(F)(F)F)cc1)OCCCC[C@@H](C)O2`: the cytotoxicity call is “inactive”.

As to `O=C(C[C@@H]1CC[C@@H]2[C@H](COC[C@H](O)CN2C(=O)Nc2cccc(Cl)c2)O1)NCCCN1CCOCC1`, the cytotoxicity call is “inactive”. As for `C[C@@H]1CCCCO[C@H](CN(C)CC2CCCCC2)[C@H](C)CN([C@@H](C)CO)C(=O)c2cc(NC(=O)Nc3ccc(C(F)(F)F)cc3)ccc2O1`, the cytotoxicity call is “active”. Then `O=C(C[C@H]1CC[C@@H](NC(=O)c2cnccn2)[C@@H](CO)O1)NCc1ccccc1F`, with “inactive”; and `CCOC(=O)c1c(CN2CCN(c3ccccc3)CC2)n(-c2ccccc2)c2cc(Br)c(OC)cc12`, with “inactive”; and `NCc1nc(-c2ccccc2)no1`, with “inactive”. Regarding `C[C@@H]1CN([C@H](C)CO)C(=O)c2cccc(NC(=O)c3ccc(-c4nccs4)cc3)c2O[C@@H]1CN(C)CC1CCCCC1`, the cytotoxicity call was “inactive”.

Turning to `C[C@@H]1CN([C@@H](C)CO)C(=O)c2cc(NC(=O)NC3CCCCC3)ccc2O[C@H]1CN(C)Cc1ccc(C(F)(F)F)cc1`, the cytotoxicity call was “inactive”. With `CCOC(=O)[C@H](CCc1ccccc1)N[C@@H](C)C(=O)N1C(=O)N(C)C[C@H]1C(=O)O`, the cytotoxicity call was “inactive”. Next, `C[C@@H]1CN([C@@H](C)CO)C(=O)c2cc(NS(=O)(=O)c3cccs3)ccc2O[C@H]1CN(C)Cc1ccncc1`: “inactive”; `COc1ccc(CNC(=O)N(C)C[C@@H]2OCc3ccccc3-c3c(n(C)c4ccccc34)C(=O)N([C@@H](C)CO)C[C@H]2C)cc1`: “inactive”. Then `C[C@@H]1CN([C@@H](C)CO)C(=O)c2cccc(NS(=O)(=O)c3ccc(F)cc3)c2O[C@@H]1CN(C)CC1CC1`, with “inactive”; and `CC(C)CC#Cc1ccc2c(c1)O[C@H](CN(C)C(=O)Cc1ccccn1)[C@@H](C)CN([C@@H](C)CO)S2(=O)=O`, with “inactive”; and `Cc1cc(C(=O)Nc2cccc3c2O[C@H](CN(C)C(=O)NC(C)C)[C@H](C)CN([C@H](C)CO)C3=O)n(C)n1`, with “inactive”.

With `O=C(N[C@H]1CCS(=O)(=O)C1)N1CCCCC1`, the cytotoxicity call is “inactive”. As to `Cc1ccc(S(=O)(=O)N(C)C[C@H]2Oc3ncc(C#CCC(C)C)cc3C(=O)N([C@H](C)CO)C[C@@H]2C)cc1`, the cytotoxicity call was “inactive”. Next, `C[C@@H]1CN([C@H](C)CO)C(=O)c2cc(NC(=O)Nc3ccc(C(F)(F)F)cc3)ccc2O[C@@H](C)CCCCO[C@@H]1CN(C)Cc1ccccc1`: “active”.

For `C[C@H]1CN([C@@H](C)CO)S(=O)(=O)c2ccc(-c3ccc(F)cc3)cc2O[C@@H]1CN(C)S(C)(=O)=O`, the cytotoxicity call was “inactive”. For the molecule `C[C@H](CO)N1C[C@H](C)[C@@H](CN(C)C(=O)Nc2cccc(C(F)(F)F)c2)OCc2ccccc2-c2c(n(C)c3ccccc23)C1=O`, the cytotoxicity call was “inactive”. Turning to `C[C@@H]1CN([C@@H](C)CO)C(=O)c2c(c3ccccc3n2C)-c2ccccc2CO[C@H]1CN(C)C(=O)Nc1ccccc1`, the cytotoxicity call is “inactive”. Turning to `C[C@@H]1CN([C@@H](C)CO)C(=O)c2cc(NS(C)(=O)=O)ccc2O[C@@H]1CN(C)C(=O)Nc1ccc(C(F)(F)F)cc1`, the cytotoxicity call is “active”.

Take `C[C@@H]1CCCCO[C@H](CN(C)Cc2ccncc2)[C@@H](C)CN([C@H](C)CO)C(=O)c2cc(NC(=O)Nc3ccc4c(c3)OCO4)ccc2O1`: the cytotoxicity call is “inactive”. On to `C[C@@H]1CCCCO[C@@H](CN(C)C(=O)Nc2cccc3ccccc23)[C@H](C)CN([C@H](C)CO)C(=O)c2cc(NC(=O)C3CCCCC3)ccc2O1`, for which the cytotoxicity call was “active”. In the case of `Cc1cc(=O)n(CNC(=O)c2ccco2)cn1`, the cytotoxicity call is “inactive”. Take `COc1ccc(-c2cc(=O)c3c(O)c(OC)c(OC)c(OC)c3o2)cc1`: the cytotoxicity call was “active”. For the molecule `CNC[C@H]1OCCCC[C@@H](C)Oc2ccc(NC(=O)Nc3ccc(C(F)(F)F)cc3)cc2C(=O)N([C@@H](C)CO)C[C@H]1C`, the cytotoxicity call is “inactive”.

For `C[C@@H]1CCCCO[C@@H](CN(C)S(=O)(=O)c2cccs2)[C@H](C)CN([C@@H](C)CO)C(=O)c2cc(NS(=O)(=O)c3ccc(Cl)cc3)ccc2O1`, the cytotoxicity call was “inactive”.

For the molecule `C[C@@H]1CN([C@H](C)CO)C(=O)c2cc(NC(=O)CCCCCC(=O)Nc3ccccc3N)ccc2O[C@@H]1CN(C)Cc1ccc(Cl)c(Cl)c1`, the cytotoxicity call was “inactive”.

As for `C[C@@H]1CN([C@H](C)CO)C(=O)Cc2cc(NC(=O)Nc3ccc(C(F)(F)F)cc3)ccc2O[C@@H]1CN(C)C(=O)NC1CCCCC1`, the cytotoxicity call was “active”. Then `C[C@@H]1COC(=O)[C@@H](Cc2ccc(F)cc2)CCC=CC[C@@H](CC(=O)N[C@H](CO)Cc2ccccc2)C(=O)N1`, with “inactive”. Next, `COc1ccc(CN(C)C[C@@H]2Oc3c(NC(=O)CCCCCC(=O)Nc4ccccc4N)cccc3C(=O)N([C@H](C)CO)C[C@H]2C)cc1`: “inactive”; `C[C@@H]1CN([C@@H](C)CO)C(=O)c2c(c3ccccc3n2C)-c2ccccc2CO[C@@H]1CN(C)Cc1cccc(C(=O)O)c1`: “inactive”.

In the case of `COc1ccc(NC(=O)Nc2ccc3c(c2)C(=O)N([C@@H](C)CO)C[C@H](C)[C@@H](CN(C)Cc2ccncc2)OCCCC[C@@H](C)O3)cc1`, the cytotoxicity call was “active”. `NC[C@H]1OB(O)c2c(OCCO)ccc(Cl)c21`: the cytotoxicity call is “inactive”. Next, `Cc1ccc(OC(=O)N(C)C[C@@H]2OCc3ccccc3-c3ccccc3C(=O)N([C@H](C)CO)C[C@H]2C)cc1`: “inactive”; `C[C@@H]1CCCCO[C@H](CN(C)S(=O)(=O)c2cccs2)[C@H](C)CN([C@H](C)CO)C(=O)c2cc(NC(=O)C3CCCCC3)ccc2O1`: “inactive”; `CC(C)=Cc1ccc(C#N)c(=S)[nH]1`: “inactive”. With `COc1ccc(NC(=O)N(C)C[C@H]2OCCCC[C@H](C)Oc3ccc(NC(=O)Cc4ccccc4)cc3C(=O)N([C@H](C)CO)C[C@H]2C)cc1`, the cytotoxicity call was “inactive”. Next, `O=C(O)CN1CCOC1=O`: “inactive”; `O=C1NC(=O)/C(=C\c2ccccc2)N1`: “inactive”. Then `C[C@@H]1CCCCO[C@H](CN(C)Cc2ccc3c(c2)OCO3)[C@H](C)CN([C@@H](C)CO)C(=O)c2cc(NC(=O)Nc3ccc(C(F)(F)F)cc3)ccc2O1`, with “active”. Then `O=C(C[C@@H]1C[C@@H]2c3cc(NS(=O)(=O)c4ccc(F)cc4)ccc3O[C@@H]2[C@@H](CO)O1)NCCN1CCCCC1`, with “inactive”; and `COc1ccccc1C#Cc1cnc2c(c1)C(=O)N([C@@H](C)CO)C[C@@H](C)[C@@H](CN(C)S(=O)(=O)c1cn(C)cn1)O2`, with “inactive”.

As for `COc1ccccc1NC(=O)N(C)C[C@H]1OCc2ccccc2-c2c(n(C)c3ccccc23)C(=O)N([C@H](C)CO)C[C@@H]1C`, the cytotoxicity call is “inactive”. Take `O=C(Nc1ccc(-c2nc3ccc(NC(=O)c4ccc(Cl)cc4)cc3[nH]2)cc1)c1ccc(Cl)cc1`: the cytotoxicity call is “active”. Then `C[C@H](CO)N1C[C@H](C)[C@H](CN(C)CC2CCCCC2)Oc2ccc(NC(=O)Nc3ccc(C(F)(F)F)cc3)cc2C1=O`, with “active”.

Turning to `Cc1noc(C)c1NC(=O)Nc1ccc2c(c1)C(=O)N([C@H](C)CO)C[C@H](C)[C@@H](CN(C)S(=O)(=O)c1ccc(F)cc1)OCCCC[C@@H](C)O2`, the cytotoxicity call was “inactive”. Then `CN(C)Cc1cn(CC[C@@H]2CC[C@@H](NC(=O)Cc3cccnc3)[C@@H](CO)O2)nn1`, with “inactive”. For the molecule `COCC#Cc1ccc([C@@H]2[C@@H](CO)N3C(=O)CN(C(=O)C4CCOCC4)C[C@@H]23)cc1`, the cytotoxicity call is “inactive”.

Take `C[C@H]1CN([C@@H](C)CO)C(=O)c2cc(NC(=O)Cc3cn(C)c4ccccc34)ccc2O[C@@H]1CN(C)Cc1ccc(Cl)c(Cl)c1`: the cytotoxicity call was “inactive”.

Turning to `C[C@H](CO)N1C[C@H](C)[C@@H](CN(C)Cc2ccc(Cl)c(Cl)c2)OCCCC[C@H](C)Oc2ccc(NC(=O)Cc3ccccc3)cc2C1=O`, the cytotoxicity call was “active”. Next, `COc1ccc([C@H]([C@H](Cc2ccccc2)OC(C)=O)N(C[C@@H](/C=C/c2ccccc2)CC(=O)N(C)C)[C@@H](Cc2ccccc2)C(OC)OC)cc1`: “active”. Next, `C[C@H](CO)N1C[C@H](C)[C@@H](CN(C)C(=O)Nc2ccccc2)Oc2c(NS(=O)(=O)c3cn(C)cn3)cccc2C1=O`: “inactive”; `C[C@@H]1CN([C@H](C)CO)C(=O)c2cccc(NC(=O)C3CCCCC3)c2O[C@@H]1CN(C)Cc1ccc(Oc2ccccc2)cc1`: “inactive”. Next, `COc1ccc(S(=O)(=O)Nc2ccc3c(c2)C(=O)N([C@@H](C)CO)C[C@@H](C)[C@H](CN(C)C(=O)Nc2ccccc2)OCCCC[C@@H](C)O3)cc1`: “inactive”; `Cn1c(=O)c2c(ncn2CC(O)CO)n(C)c1=O` (stereo not given): “inactive”.
